Compound activity from PubChem BioAssay.
This is a sample that favours compounds with a hit; in the whole collection about 21% have one here.
Shiga inhibitor = A qHTS for Small Molecule Inhibitors of Shiga Toxin; Vero cells, Shiga toxin protein synthesis inhibition reporter; inhibition, % at 38.7 µM; hit rate 9.2% among 290,000; AID 2315, 2010; in the data active = inhibition mostly above about 28%, no sharp cut-off; inactive = mostly below about 43%; note: 0% is about no effect
Pf growth 96h = Primary qHTS for delayed death inhibitors of the malarial parasite plastid, 96 hour incubation. hit rate 6.9% among 320,000. Potency, µM (titrated, usually from 28.7 µM), without a hit: at the top dose activity change, negative = inhibition, actives largely listed as inhibitors. P. falciparum luciferase reporter growth, 96 h. AID 504834, 2011; note: potency is the fitted concentration of half-maximal effect; % is set by controls: 0 for no effect and ±100 for the full control effect
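Delayed-death screen, second-generation endpoint: infected erythrocytes, 2% hematocrit, 0.05% parasitemia final; 96 hours at 37 C, 5% CO2; luciferase detection reagent; luminescence decrease equals reduced growth.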
NS1 function inh = qHTS Assay for Inhibitors of Influenza NS1 Protein Function. Potency, µM (titrated, usually from 46.1 µM), inactives show at the highest dose activity, positive = more growth. hit rate 0.4% among 270,000. AID 2326, 2010; calls by dose curve; note: potency is the fitted concentration of half-maximal effect; actives are rising curves; nearly all actives have a fitted effect of over 50% in size
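A cell-based growth assay was used: compounds that relieve NS1-induced slow growth of budding yeast raise OD600. Assay medium was yeast nitrogen base with ammonium sulphate and -URA supplement, pH 6.0, with 2% galactose.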
Pf growth 48h = Primary qHTS for delayed death inhibitors of the malarial parasite plastid, 48 hour incubation. P. falciparum luciferase growth in erythrocytes, 48 h. Potency, µM (series often up to 28.7 µM), for inactives: at the highest dose activity change, negative = inhibition, usual class: inhibitors. hit rate 5.9% among 310,000; note: potency is the fitted concentration of half-maximal effect; % is set by controls: 0 for no effect and ±100 for the full control effect
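Here the parasites carry a stable luciferase gene and grow inside erythrocytes in Albumax-based RPMI medium with compound for one erythrocytic cycle. Activity is scored as loss of luminescent signal.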
CHX counter = Cycloheximide Counterscreen for Small Molecule Inhibitors of Shiga Toxin. cell reporter, cycloheximide protein synthesis inhibition counterscreen. max response, %. hit rate 12% among 300,000; in the data active = max response mostly above about 13%, no sharp cut-off; inactive = mostly below about 14%; note: read at 38.3 µM for the half of the compounds with a filed dose; 0% is about no effect
Giardia FBPA inh = qHTS Assay for Inhibitors of Fructose-1,6-bisphosphate Aldolase from Giardia Lamblia. A8B2U2. AID 2451, 2010. purified Giardia FBPA. hit rate 0.71% among 290,000. Potency, µM (series often up to 59.6 µM), inactives show at the highest dose activity, negative = inhibition, hits mostly inhibitors; note: potency is the fitted concentration of half-maximal effect; % is set by controls: 0 for no effect and ±100 for the full control effect; nearly all actives have a fitted effect of over 55% in size
Target sequence (A8B2U2 whole entry, looked up): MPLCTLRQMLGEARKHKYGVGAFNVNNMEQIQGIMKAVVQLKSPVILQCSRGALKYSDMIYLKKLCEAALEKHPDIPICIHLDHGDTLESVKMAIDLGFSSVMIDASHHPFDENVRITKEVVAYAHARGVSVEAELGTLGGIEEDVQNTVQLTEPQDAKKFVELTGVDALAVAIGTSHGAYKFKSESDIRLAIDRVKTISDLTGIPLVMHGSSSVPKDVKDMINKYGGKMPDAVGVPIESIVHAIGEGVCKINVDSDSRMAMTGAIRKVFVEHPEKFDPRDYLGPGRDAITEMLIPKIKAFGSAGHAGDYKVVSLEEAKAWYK
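Giardia FBPA (40 nM reagent) was preincubated 10 min at RT with compound (up to 57.5 uM final), then substrate plus GAPDH/TPI/NAD/arsenate coupling system with diaphorase/resazurin was added; resorufin fluorescence (525/598 nm) was read after 20 min.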
Starred values were filed as active, the others as inactive; ? = inconclusive; · = no result given; [ ] = another dose, or the depositor's remark. Unless noted, calls come from the whole dose curve; as a rule, active = well fitted curve in the direction sought with a large enough effect; inconclusive = small, poorly fitted or top-dose-only effect, or another doubt; inactive = no such curve, though single readings can be large; an effect the other way counts as inactive or inconclusive.

SMILES | Shiga inhibitor | Pf growth 96h | NS1 function inh | Pf growth 48h | CHX counter | Giardia FBPA inh
CCCCc1nnc(SC(C)C(=O)Nc2nccs2)n1C (stereo not given) | -5.3 | -6.7% | 8.8% | ? | -3.5 | ·
CCN(C(=O)c1cn(C)c(=O)c2ccccc12)c1ccccc1F | -4.8 | 1.6% | 9.5% | -15.5% | -2.2 | 3.6%
Cn1ncc([N+](=O)[O-])c1C(=O)n1nnc2ccccc21 | 14.5 | ? | · | 21.9% | -1.9 | 0.1%
CC(C)c1ccc(NC(=O)NCc2cccnc2)cc1 | 39.6 | 50.9% | 0.2% | 2.4% | 12.1* | 4.8%
Cn1c(=O)c2c(nc(CN3CCN(C(=O)c4ccco4)CC3)n2Cc2ccc(Cl)cc2)n(C)c1=O | 16.4 | 4.4%[5.75 µM] | -11.2% | 7.38µM* | -3.4 | 3.1%
CCOc1ccc2nc(SCC(=O)NCc3ccccc3OC)[nH]c2c1 | -3.5 | ? | 15.5% | -13.7% | 0.5 | -4.1%
O=C(CCCN1C(=O)/C(=C/c2ccc(F)cc2)SC1=S)NCCCn1ccnc1 | -5.2 | 9.28µM* | 3.1% | ? | 10.4 | 6.3%
O=C(CS(=O)(=O)Cc1ccccc1)NCc1ccco1 | -6.8 | 9.5% | 6.6% | 10.6% | -3.6 | -0.6%
O=C(N/N=C/c1c[nH]c2ccccc12)c1cc(Cl)ccc1O | 43.9* | 1.0% | -54.3% | 30.1% | 45.3* | 8.5%
O=C(CN1C(=O)NC2(CCCC2)C1=O)Nc1ccc(F)c([N+](=O)[O-])c1 | -13.7 | ? | 3.3% | -15.0% | -2.8 | 3.6%
COc1ccc(NC2CCCN(C(=O)c3ccc(C(C)=O)cc3)C2)cc1 (stereo not given) | -6.6 | -11.4% | 14.4% | -3.0% | 0.7 | ·
CC(C)c1ccc(OC(=O)c2ccc3c(=O)n4c(nc3c2)CCC4)cc1 | · | -8.9% | · | 8.5% | · | ·
O=C(NC1=NCCS1)c1ccccc1OCc1ccccc1Cl | 11.0 | ? | · | -2.8% | -1.8 | -0.2%
CNC(=S)N/N=C/c1ccc(-c2cccc(C(=O)O)c2)o1 | 111.8* | 158.9% | -4.1% | 198.7% | 61.4* | ?
O=C(Nc1ccccc1)N1CC2(CCN(C(=O)c3ccco3)CC2)C1 | · | · | · | · | · | -1.7%
COc1ccc(C2NC(c3ccc(OC)cc3OC)C(C)C(=O)C2C)c(OC)c1 (stereo not given) | -21.1 | -5.7% | · | ? | -0.4 | ?
Cc1ccc(C(=O)Oc2ccc3c(c2)ncn3C)cc1 | 98.5* | -26.2% | -51.4% | 16.6% | 49.4* | 0.7%
CC1CCC(NC(=O)CCS(=O)(=O)c2ccc3c(c2)oc(=O)n3C)CC1 (stereo not given) | -3.1 | -26.9% | -3.4% | -25.6% | -2.6 | ·
CN(CCCNC(=O)CSc1cc(=O)n(C)c2ccc(Cl)cc12)Cc1ccccc1 | 2.6 | -6.0% | · | -7.4% | -1.3 | 5.1%
Cc1ccc(-c2nc3cccnc3s2)cc1NS(=O)(=O)c1cccs1 | 38.3* | 14.8% | -18.0% | 36.1% | 19.4* | 8.1%
O=C(NCCN1CCCCC1)Nc1ccc(F)c(Cl)c1 | -7.6 | · | -5.2% | -17.1% | 12.6 | 17.1%
Cc1c(CCC(=O)NCCCn2ccnc2)c(=O)oc2c(C)c3oc4c(c3cc12)CCCC4 | 4.0 | ? | 9.4% | ? | -1.1 | 15.2%
NCCCCCN | -6.0 | · | · | · | -1.6 | -1.3%
CC(C)(C)OC(=O)NCCCC[C@H](NC(=O)c1nc[nH]c1C(=O)NCc1ccc(CNC(=O)OC(C)(C)C)cc1)C(=O)OC(C)(C)C | -0.5 | 11.7µM* | ? | ? | 2.0 | 6.2%
CNS(=O)(=O)c1ccc(NC(=O)c2csc(C)c2)cc1 | 36.4* | ? | 5.5% | 9.3% | 23.5* | ·
O=C(N/N=C(\CC(=O)c1cccs1)C(F)(F)F)c1ccncc1 | 9.8 | ? | 4.9% | 0.233µM* | -1.4 | 22.7%
COc1ccc(OCc2nc(N)nc(Nc3ccc(C)cc3)n2)cc1 | 17.0 | -11.0% | 2.6% | 19.5% | 15.1* | 3.0%
Cc1nc(N)nc(COc2ccccc2)n1 | 46.0* | 108.2% | -0.7% | 42.9% | 36.8* | 5.3%
CC(=O)Nc1ccc(NC(=O)C(C)OC(=O)CSc2ccc(Br)cc2C)cc1 (stereo not given) | 14.1 | -1.4% | 8.1% | ? | -2.4 | ·
COCCn1c(C)cc(C(=O)CSc2nc3ccccc3c(=O)n2Cc2ccco2)c1C | 95.5* | -3.8% | 27.7% | 33.6% | 22.9* | 2.1%
